MLL CXXC-DNA inh: blocks binding of human MLL CXXC domain to DNA | Q03164 | MLL-CXXC / FITC-HOXA9 DNA fluorescence polarization | Potency, µM (top dose mostly 115 µM), without a hit: at the highest dose activity change, negative = inhibition, hits mostly inhibitors | 290,000 compounds, 0.037% hits; active = well fitted inhibition curve with a large enough effect in the polarisation, with a control signal flat, not every such curve was filed as active; inconclusive = small, poorly fitted or top-dose-only effect, or effect the other way, or a change in a side signal; inactive = no such curve, though single readings can be large or run the other way; the % refers to the polarisation; also: potency is read from the fitted curve at half-maximal effect
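Fluorescence polarization: 7 uM MLL-CXXC (stock) preincubated 5 min with compounds, then 50 nM fluorescein-HOX-A9 DNA (stock) added; 30 min ambient. Buffer 50 mM Tris-HCl pH 7.5, 50 mM NaCl, 1 mM DTT, 0.05% BSA.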
GoLoco inh red: inhibitors of human Gai1-RGS12 GoLoco interaction (red fluorophore); P63096; Gai1:RGS12 GoLoco peptide FP, rhodamine, 10 min; Potency, µM (doses to about 61.6 µM), without a hit: at the highest dose activity, negative = inhibition, most hits filed as inhibitors; 230,000 compounds, 0.44% hits; active = well fitted inhibition curve with a large enough effect, not every such curve was filed as active; inactive = no such curve, though single readings can be large or run the other way; also: potency is read from the fitted curve at half-maximal effect; % is scaled to controls: 0 for no effect and ±100 for the full control effect; nearly all actives have a fitted effect of over 30% in size
Target sequence (P63096 whole entry, looked up): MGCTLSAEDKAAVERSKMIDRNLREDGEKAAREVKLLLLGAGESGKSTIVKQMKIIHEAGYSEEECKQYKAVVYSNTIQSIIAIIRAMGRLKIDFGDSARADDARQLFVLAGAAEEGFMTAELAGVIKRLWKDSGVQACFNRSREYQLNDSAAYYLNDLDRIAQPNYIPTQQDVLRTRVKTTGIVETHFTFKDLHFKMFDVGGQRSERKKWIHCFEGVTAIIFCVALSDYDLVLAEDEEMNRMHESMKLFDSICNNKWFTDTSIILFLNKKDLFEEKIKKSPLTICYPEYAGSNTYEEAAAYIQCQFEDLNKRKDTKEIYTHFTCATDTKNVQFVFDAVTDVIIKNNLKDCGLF
TRb-SRC2 inh: TRbeta-SRC2 interaction inhibition; P10828; TRbeta-SRC2 peptide binding, fluorescence polarization; receptor liganded with 1 µM T3; Potency, µM (top dose mostly 106 µM), for inactives: at the top dose activity change, negative = inhibition, usual class: inhibitors; 280,000 compounds, 0.065% hits; active = well fitted inhibition curve with a large enough effect; inconclusive = small, poorly fitted or top-dose-only effect, or effect the other way;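 also: potency is read from the fitted curve at half-maximal effect; plate controls were bound peptide for no effect and peptide without receptor for full effect; nearly all actives have a fitted effect of over 50% in size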
Target sequence (P10828 whole entry, looked up): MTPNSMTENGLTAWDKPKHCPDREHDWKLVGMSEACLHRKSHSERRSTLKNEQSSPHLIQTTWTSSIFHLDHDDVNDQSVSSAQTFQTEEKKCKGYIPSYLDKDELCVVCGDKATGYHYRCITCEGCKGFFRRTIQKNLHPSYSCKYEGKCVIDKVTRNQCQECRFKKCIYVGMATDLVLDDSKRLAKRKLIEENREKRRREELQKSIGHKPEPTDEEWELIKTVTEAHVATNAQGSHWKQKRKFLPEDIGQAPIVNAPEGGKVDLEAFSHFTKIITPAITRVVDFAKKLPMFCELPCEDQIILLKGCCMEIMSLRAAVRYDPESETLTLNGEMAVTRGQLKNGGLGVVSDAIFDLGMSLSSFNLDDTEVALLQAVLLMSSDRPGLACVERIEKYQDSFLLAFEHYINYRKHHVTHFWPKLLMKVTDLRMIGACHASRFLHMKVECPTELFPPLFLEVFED
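Human TRb LBD (0.6 uM) plus Texas Red-labeled SRC2 peptide (20 nM), 1uM T3, 5% DMSO, 5 hr at ambient temperature. Decreased polarization (555/632 nm) flags inhibition; data normalized to free and bound peptide controls.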
Menin-MLL TR inh: menin-MLL binding inhibition, Texas Red mutant peptide; AID 1768; Menin + Texas Red MLL mutant peptide, fluorescence polarization; Potency, µM (titrated, usually from 61.6 µM), for inactives: at the top dose FP activity change, negative = inhibition, hits mostly inhibitors; 270,000 compounds, 0.23% hits; O00255; active = well fitted inhibition curve with a large enough effect in the polarisation, with a control signal flat, not every such curve was filed as active; inconclusive = small, poorly fitted or top-dose-only effect, or effect the other way, or a change in a side signal; inactive = no such curve, though single readings can be large or run the other way; the % refers to the polarisation; also: potency is read from the fitted curve at half-maximal effect; % of control where 0% means no effect
TR SRC2 fluor cs: Texas Red fluorescence interference in TRb-SRC2 counter-screen; TRb/SRC2 Texas Red total fluorescence interference; Potency, µM (highest dose often 106 µM), inactives show at the highest dose fluorescence change, negative = quenching; 280,000 compounds, 0.29% hits; active = well fitted curve in either direction with a large enough effect; inconclusive = small, poorly fitted or top-dose-only effect; also: potency is read from the fitted curve at half-maximal effect; % is scaled to controls: 0 for no effect and ±100 for the full control effect
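Flags fluorescent or light-absorbing compounds by total fluorescence, S + 2P, at 555 nm excitation and 632 nm emission. Mixture: 20 nM Texas Red SRC2 peptide, 0.6 uM human TRb LBD, 1 uM T3, 5% DMSO; compound exposure 5 h at ambient temperature.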
Menin MLL FP FL: displaces fluorescein MLL peptide from human menin | Fluorescence polarization, fluorescein-MLL peptide displacement from menin | FP activity change, % at 61.4 µM | 290,000 tested, under 10 active; active = well fitted curve in the direction sought with a large enough effect in the polarisation, not every such curve was filed as active; inconclusive = small, poorly fitted or top-dose-only effect, or effect the other way, or a change in a side signal; inactive = no such curve, though single readings can be large or run the other way; the % refers to the polarisation; also: % of control where 0% means no effect
Numbers without * were called inactive; u = inconclusive; x = not tested or not shown; [ ] = another dose, or the depositor's remark. Hits are enriched below; roughly 0.5% of the tested compounds scored in any of these assays.

SMILES | MLL CXXC-DNA inh | GoLoco inh red | TRb-SRC2 inh | Menin-MLL TR inh | TR SRC2 fluor cs | Menin MLL FP FL
CCCCC(CC)COC(C)=O (centres undefined) | x | x | 6.3%[201 µM] | x | -2.1%[201 µM] | x
CC(=O)Nc1ccc(NC2=CC(=O)c3ccccc3C2=O)cc1 | -20.3% | x | x | u | x | 0.1
c1cc2ccc3ccc4ccc5cccc6c(c1)c2c3c4c56 | x | x | -5.1%[201 µM] | x | 0.2%[201 µM] | x
COc1ccc(C(=O)Nc2ccccc2C(=O)N/N=C/c2cccc3ccccc23)cc1 | 30.6% | 6.5% | -2.1% | 28.2µM* | -1.0% | 5.5
O=C1NC(=Nc2ccccc2)S/C1=C\c1cccs1 | -5.7% | -1.2% | 7.8% | x | -2.4% | 1.5
CC(C)(C)c1ccc(C(=O)NCC(c2cccnc2)N2CCc3ccccc3C2)cc1 (centres undefined) | x | x | 2.1% | x | 11.2µM*[quencher] | x
Cc1cc(NC(=O)N2CCC(CN3CCOCC3)CC2)ccc1Br | x | x | -16.9% | x | 79.4µM*[quencher] | x
COc1cc(NS(=O)(=O)c2ccc3[nH]c4c(c3c2)CCCC4)cc(OC)c1OC | x | x | -14.5% | x | 20µM*[quencher] | x
O=C(NCC(c1cccnc1)N1CCc2ccccc21)C(=O)Nc1ccccc1F (centres undefined) | x | x | -15.7% | x | 0.316µM*[quencher] | x
O=C(CN1C(=O)C(=O)N(Cc2ccccc2)C1=O)Nc1cc(Cl)cc(Cl)c1 | 1.6% | -2.4% | -2.9% | x | -6.0% | -1.5
COC(=O)c1ccccc1NC(=O)/C=C/c1ccco1 | 24.8% | 12.6% | u | 15.0% | 3.16µM*[quencher] | 12.1
Fc1ccc2c(c1)-c1nc(-c3ccccc3)cc(-c3ccccc3)c1CO2 | x | x | 1.0% | x | -1.1% | x
CCOC(=O)c1c(C)oc2nc(C)nc(NCCCN3CCN(c4ccccc4)CC3)c12 | x | x | 0.2% | x | -16.7% | x
Cn1nc(-c2ccccc2)c(N2CCCCC2)cc1=O | 17.4% | 5.3% | 3.8% | -5.7% | -0.3% | 4.5
CCCCCCc1cc2cc(-c3nnc(-c4ccc(C)cc4)o3)c(=O)oc2cc1O | x | x | -18.2%[53 µM] | x | 2512µM*[quencher] | x
COc1cc(C2C(C#N)=C(N)Oc3c2ccc2ccccc32)ccc1OCC(=O)Nc1ccccc1C (centres undefined) | 25.6% | 9.2% | -1.7% | 25.1µM* | -0.4% | 4.1
CCCC1=NN2C(=N)/C(=C\c3ccc(SCc4ccco4)o3)C(=O)N=C2S1 | 73.3% | 325.5% | u | u | 50.1µM*[fluorescent] | u
CC1CC(OCC(O)CN2CCOCC2)CC(C)(C)C1 (centres undefined) | 21.6% | 7.7% | -1.6% | 2.4% | 1.7% | -1.0
O=C(O)CN(CCCN(CC(=O)O)CC(=O)O)CC(=O)O | x | x | 0.8%[201 µM] | x | -0.8%[201 µM] | x
CC(C)(C)C1CCC(OC(=O)C[N+]2(C)CCCCC2)CC1 (centres undefined) | -1.6% | 8.91µM* | 6.0% | -16.9% | -1.4% | 4.0
CCOC(=O)N1CCN(/[N+]([O-])=N/Oc2ccc([N+](=O)[O-])cc2[N+](=O)[O-])C(C)C1 (centres undefined) | x | x | -6.2% | 12.2% | -0.2% | 2.4
NCCCCCCCCCCC(=O)O | x | x | -2.7%[201 µM] | x | -3.7%[201 µM] | x
O=C(NCC(c1ccccc1)c1ccccc1)c1nn(-c2ccccc2Cl)nc1CO | x | x | -1.5% | x | 0.6% | x
O=C1OC2(c3cc(I)c(O)c(I)c3Oc3c2cc(I)c(O)c3I)c2c(Cl)c(Cl)c(Cl)c(Cl)c21 | x | x | 25.1µM* | u | 7.08µM*[fluorescent] | u
C[n+]1cccc(C(=O)NCC2CCCO2)c1 (centres undefined) | -0.5% | 1.78µM* | -4.1% | -16.3% | -1.1% | 5.5
SMILES | MLL CXXC-DNA inh | GoLoco inh red | TRb-SRC2 inh | Menin-MLL TR inh | TR SRC2 fluor cs | Menin MLL FP FL
Cc1cc2cc(CNC(=O)c3ccc(S(=O)(=O)N4CCCC4)cc3)ccc2n1C | 3.8% | -84.0% | 35.5µM* | u | 44.7µM*[fluorescent] | -24.3
Cn1c(-n2cccc2)c(-c2c(-c3ccccc3)[nH]c3c2c(=O)n(C)c(=O)n3C)c(=O)n(C)c1=O | x | x | -11.0% | x | 25119µM*[quencher] | x
C=CC(C)(C)c1[nH]c2ccccc2c1C1=C(O)C(=O)C(c2c[nH]c3c(CC=C(C)C)cccc23)=C(O)C1=O | x | -6.5% | -9.0% | u | -14.3% | 85.2
Fc1ccc(C2=CC(c3ccc(F)cc3)n3c(nc4ccccc43)N2)cc1 (centres undefined) | x | x | -0.7% | x | 2.4% | x
CN(c1ccc(OCC(=O)OCC(=O)Nc2ccccc2)cc1)S(=O)(=O)c1cccs1 | -10.4% | -44.0% | -27.0%[53 µM] | 5.7% | 5.01µM*[quencher] | 3.1
O=C(NNC(=S)Nc1ccc(OC(F)F)cc1)c1cc2c(s1)CCCC2 | -10.3% | 0.4% | -12.9% | 0.9% | 631µM*[quencher] | 4.1
C=CCCC/C=C(/C)C(OCc1ccc(OC)cc1)C(CC/C=C(\C)C(N)=O)OC (centres undefined) | x | x | 7.5%[11.2 µM] | -16.9%[11.7 µM] | -2.4%[11.2 µM] | -2.4[11.7 µM]
Cc1sc2nc(SCc3nc(-c4ccccc4)no3)n(-c3ccccc3)c(=O)c2c1C | -3.2% | 10µM* | -18.4% | -2.0% | -1.1% | -0.7
C[N+](C)(C)C/C=C1/COCO1 | 0.1% | 10µM* | -5.8% | 14.9% | -2.1% | -2.9
O=C(O)[C@H](C1NCCS1)N1C(=O)c2ccccc2C1=O (some centres undefined) | x | 0.6%[14.2 µM] | x | x | x | x
CCn1c(CSc2nnc(-c3cccnc3)n2-c2ccccc2C)nc2cc(C(=O)O)ccc21 | -4.2% | 3.16µM* | 11.2µM* | u | 39.8µM*[fluorescent] | -4.8
COCCNC(=O)/C(C#N)=C/c1c(N2CCN(C)CC2)nc2c(C)cccn2c1=O | -6.0% | x | x | 15.4% | x | -1.0
NS(=O)(=O)c1ccc(N=Nc2ccc(O)c(C(=O)O)c2)cc1 | x | -10.5%[14.2 µM] | x | x | x | x
O=C(c1cccs1)N1N=C(c2ccccc2)CC1c1ccccc1O (centres undefined) | 13.1% | 6.6% | 0.4% | 17.8µM* | 3.8% | 8.1
CCCC/C=C\CCCCCCCCCC=O | x | x | 8.7%[201 µM] | x | 2.9%[201 µM] | x
COc1ccc(C2=Nn3c(nnc3-c3ccc(OC)c(OC)c3)SC2)cc1OC | x | x | 3.2% | -8.7% | -2.1% | 2.8
Cc1ccccc1S(=O)(=O)NC1OC(=O)C(Oc2ccccc2)=C1Br (centres undefined) | u | 0.1% | 1.7% | u | 1.0% | 0.2
C1=C/CC/C=C/CC/C=C/CC/1 | x | x | -11.5%[201 µM] | x | -3.7%[201 µM] | x
COc1cc(/C=C2/C(=O)N(c3ccc(C(=O)O)cc3)N=C2C)cc(OC)c1O | 31.4% | x | x | u | x | 19.8
CN(N=O)C(=O)N[C@H]1C(O)C(O)C(CO)O[C@@H]1O (some centres undefined) | x | 20µM* | 5.7% | 8.4% | 1.4% | -0.5
COc1cc2c(cc1O)CCN[C@@]21CS[C@H]2c3c(OC(C)=O)c(C)c4c(c3C(COC1=O)N1C2C2c3c(cc(C)c(OC)c3O)CC([C@@H]1O)N2C)OCO4 (some centres undefined) | 10.8% | x | x | -1.2% | x | -1.0
Cc1ccc(CN(Cc2ccco2)C(=O)COc2ccc(Cl)cc2Cl)cc1 | x | x | u | x | 0.0316µM*[quencher] | x

Screening data from PubChem BioAssay.
